Screening data as filed in PubChem BioAssay.
A selection: hits, their analogues and other compounds. The true share with any hit is near 9.1%.
mHtt clearance = compounds clearing mutant huntingtin protein. HeLa Exon1htt(103Q)mCFP, aggregate imaging; zero = plate's median compound well. inhibition, % at 1.5 µM. hit rate 0.42% among 47,000. AID 853;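 active = inhibition of aggregate fluorescence above about 70%, also judged a hit by eye on the cell image, limit read from the data, passing the limit was not always enough; inconclusive = no rule stated for this call; inactive = not judged a hit on image review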;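 note: cells exposed to compound for three days before fixation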
D1 mod = D1 dopamine receptor (human) allosteric modulation; P21728; HEK293 D1, CRE-luciferase, dopamine EC30 potentiation; actives deviate in either direction; B-score at 10 µM; hit rate 5.9% among 58,000;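 active = luminescence count or its row- and column-corrected plate score outside the 99.7% band of the plate's sample wells, on either side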
Target sequence (P21728 whole entry, looked up): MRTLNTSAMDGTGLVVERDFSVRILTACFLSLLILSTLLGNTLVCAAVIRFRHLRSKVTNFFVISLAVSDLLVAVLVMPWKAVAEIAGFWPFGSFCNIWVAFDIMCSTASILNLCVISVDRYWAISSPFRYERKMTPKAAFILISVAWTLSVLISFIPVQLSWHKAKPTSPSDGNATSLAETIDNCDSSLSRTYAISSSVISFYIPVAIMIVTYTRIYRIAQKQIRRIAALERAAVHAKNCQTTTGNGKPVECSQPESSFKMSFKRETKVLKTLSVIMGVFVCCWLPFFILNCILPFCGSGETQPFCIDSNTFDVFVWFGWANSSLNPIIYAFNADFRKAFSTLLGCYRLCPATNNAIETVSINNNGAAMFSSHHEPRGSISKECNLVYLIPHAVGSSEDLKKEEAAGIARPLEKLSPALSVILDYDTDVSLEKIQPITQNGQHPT
M1 antag = antagonists of rat M1 muscarinic receptor | B-score at 10 µM | hit rate 3.4% among 64,000 | CHO-M1 cells, Fluo-4 calcium, ACh EC80 antagonist mode; active compounds read low | P08482;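 active = calcium fluorescence response, raw or row-and-column corrected B-score, differing from the plate sample mean either way at a set confidence level, mostly lower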
M1 ag = M1 muscarinic receptor agonism; hit rate 3% among 64,000; CHO-M1 cells, Fluo-4 calcium fluorescence, agonist mode; active compounds read high; AID 626; B-score at 10 µM;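 active = fluorescence rise, raw or as B-score row- and column-corrected plate score, outside the 99.7% band of its plate's samples, either direction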
M1 agonist conf = confirmation of rat M1 muscarinic receptor agonists | CHO-M1 cells, Fluo-4 calcium fluorescence, agonist mode; actives lie on both sides | fluorescence change (max-min) at 10 µM | shares compounds with M1 ag | hit rate 19% among 1,700;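 active = fluorescence change differs from the solvent-only DMSO control mean at a set confidence level in both duplicate runs; inconclusive = differs from solvent-only control mean in just one of two runs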;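 note: an EC20 dose of acetylcholine follows compound addition during the same imaging run; raw fluorescence intensity difference in instrument units with no normalization to controls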
M4 agonist ctr = rat M4 muscarinic agonism, M1 counter-screen | hit rate 9% among 1,700 | CHO M4/Gqi5 cells, Fluo-4 calcium fluorescence, agonist mode; actives lie on both sides | fluorescence change (max-min) at 10 µM | shares compounds with M1 ag;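 active = fluorescence change differing from the plate's solvent-only control wells at 99.7% confidence in both duplicates, whether higher or lower; inconclusive = differs from solvent controls in only one of two duplicates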
The depositor's hits bear a star; ? = inconclusive; . = no result given.

SMILES	mHtt clearance	D1 mod	M1 antag	M1 ag	M1 agonist conf	M4 agonist ctr
CCOC(=O)C1=C(C)NC(C)=C(C(=O)OCC)C1c1ccc(OC)cc1	-38	.	-0.018	1.9*	1.3	-23
c1ccc(-c2nc(-n3ccnc3)nc(-n3ccnc3)n2)cc1	.	2.8	-2.4	7.9*	-0.7	2.3
COc1cccc(Cn2nnc(C(=O)NCc3ccc(F)cc3)c2N)c1	12	1.3	-0.42	-1.4	.	.
Cc1nc2nc(-c3ccco3)[nH]n2c(=O)c1Cc1ccccc1	.	-1.1	1.1	3.6*	-10	-27
CCn1nc(-c2ccccc2)c2nc3ccccc3nc21	3	2.2	-0.93	24*	24	11
CCOc1cccc(C(=O)Nc2nc(-c3ccc(S(=O)(=O)N4CCOCC4)cc3)cs2)c1	11	-1.7	-0.47	3.7*	-26	-24
O=C(c1ccco1)N1CCN(CC(=O)N2CCCc3c2c(=O)oc2ccc(O)cc32)CC1	.	0.48	0.21	0.99	.	.
N#CC(C(=O)OC1CCCCC1)c1nc2ccccc2nc1N1CCOCC1 (configuration not stated)	-30	1.5	4.8*	72*	-13	-26
CC(C)C(=O)Nc1ncc2c(n1)CC(c1cccs1)CC2=O (configuration not stated)	-30	.	.	.	.	.
COc1ccc(C2OC(=O)CC2C(=O)NC2CCCCCC2)cc1OC (configuration not stated)	0	0.27	0.41	-0.44	.	.
CCOC(=O)C1CCCN(c2c(NCc3ccco3)c(=O)c2=O)C1 (configuration not stated)	.	-0.85	-1.1	6.1*	-5	-30
CCCCC(c1nnnn1C1CCCC1)N1CCN(C(=O)c2ccco2)CC1 (configuration not stated)	-9	-0.46	-0.18	-0.54	.	.
COc1ccccc1N=c1oc2cc(O)ccc2cc1C(N)=O	.	0.22	-1.7	7.6*	39	12
Cc1ccccc1Cn1ccc(NC(=O)CCSc2nc(-c3ccco3)cc(C(F)(F)F)n2)n1	-16	-0.28	0.05	0.83	.	.
CCOC(=O)CNC(=O)CSc1nnc(-c2ccco2)n1N	.	-0.044	1.2	2.3*	-27*	-89*
Cc1cc(C(=O)COc2ccc(-c3nnco3)cc2)c(C)n1Cc1ccccc1	.	-1.7	-0.29	0.34	.	.
Cc1ccc2c(n1)CC(C)(C)C/C2=N\O	-137	.	.	.	.	.
CCCCOCCCn1c(-c2ccco2)nc2nc3ccccc3nc21	42	-0.096	-0.36	4.2*	?	-43
Cc1cc(C)n(-c2nc3c(c(=O)[nH]c(=O)n3C)n2Cc2ccc(F)cc2)n1	-34	0.35	-1.8	0.42	.	.
O=C(c1ccccc1)N1CCCOC1c1ccccc1 (configuration not stated)	-8	-0.095	0.32	0.17	.	.
Cn1cc(C(=O)c2ccccc2)cc1-c1nc2ccccc2n1C	.	-0.019	-0.63	6.5*	-3	-6.8
Cc1cc(C(=O)O)c(CSCc2cc(C(=O)O)oc2C)o1	-20	.	.	.	.	.
CCCCCCNc1c(C(=O)OCC)c(=O)[nH]c2ccccc12	.	0.91	-0.37	5.4*	-28	-33
Cc1ccc(Cl)cc1N1CCN(C(=O)Cn2ccc3ccccc3c2=O)CC1	39	0.038	-0.047	8.7*	3.7	-26
O=C(c1ccccc1)N(Cc1ccc2c(c1)OCO2)Cc1nc2ccccc2c(=O)[nH]1	.	0.47	-0.27	2.7*	?	-83
SMILES	mHtt clearance	D1 mod	M1 antag	M1 ag	M1 agonist conf	M4 agonist ctr
CCOc1ccccc1NC(=O)CC1Nc2ccccc2NC1=O (configuration not stated)	.	0.74	-0.37	-1.3	.	.
CCN1CCN(CCNC(=O)C2CCCN(Cc3nc(-c4cccc(Cl)c4)oc3C)C2)CC1 (configuration not stated)	.	-0.55	0.38	0.76	.	.
Cc1ccc2[nH]c3c(N4CCN(Cc5ccccc5)CC4)ncnc3c2c1	26	.	-1.7	5.6	.	.
Nc1nonc1C(=O)NCCNCc1ccccc1OCc1ccccc1F	.	-2.2	-0.054	-1.6	.	.
CCCCCC(=O)N1CC2(CC)CN(C(=O)CCCCC)CC(CC)(C1)C2=O	.	-0.13	0.29	0.88	.	.
CC(=O)COc1ncn(-c2ccccc2)n1	-26	.	.	.	.	.
